# Where “and” joins values, the source holds several entries; their conditions need not be identical. Equal values may be shown once. In all, about 16,000 compounds went through this assay and about 5,800 (36%) were called active. Not shown: some 23% with an inconclusive outcome. Calls come from the whole dose curve; as a rule, active = well fitted curve in the direction sought with a large enough effect; inconclusive = small, poorly fitted or top-dose-only effect, or effect the other way; inactive = no such curve, though single readings can be large or run the other way. The list shows a part of the results.
# Target: Cytochrome P450 2C19 (Homo sapiens) (UniProt P33261)
# Assay: Cytochrome panel assay with activity outcomes
# Conditions: recombinant CYP, pro-luciferin dealkylation, luminescence, p450-cyp2c19; series mostly up to 57.1 µM; activity, negative = inhibition: at the top concentration
# % is set by controls: 0 for no effect and ±100 for the full control effect.
# Chain of Cytochrome P450 2C19 (Homo sapiens) (P33261 whole entry, looked up): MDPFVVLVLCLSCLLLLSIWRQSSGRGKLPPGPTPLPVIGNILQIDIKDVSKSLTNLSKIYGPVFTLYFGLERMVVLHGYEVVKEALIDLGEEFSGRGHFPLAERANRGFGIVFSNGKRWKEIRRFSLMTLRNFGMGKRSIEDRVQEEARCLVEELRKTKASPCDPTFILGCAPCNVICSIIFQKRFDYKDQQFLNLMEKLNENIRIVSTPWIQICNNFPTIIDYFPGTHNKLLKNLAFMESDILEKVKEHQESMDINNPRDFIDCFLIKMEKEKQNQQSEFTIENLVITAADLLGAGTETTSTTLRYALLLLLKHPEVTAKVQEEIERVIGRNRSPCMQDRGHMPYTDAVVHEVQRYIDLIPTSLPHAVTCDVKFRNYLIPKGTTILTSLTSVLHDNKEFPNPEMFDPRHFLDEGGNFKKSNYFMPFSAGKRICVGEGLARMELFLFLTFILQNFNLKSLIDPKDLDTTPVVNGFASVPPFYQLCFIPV
SMILES,AC50,"activity, negative = inhibition"
CCSc1nc2c(c(=O)[nH]1)C(c1ccncc1)C(C(=O)OC(C)C)=C(C)N2 (configuration not stated),0.708 µM (active),–
c1ccc(Nc2ncnc3ccc(-c4ccc5c(c4)OCO5)cc23)cc1,–,-41.2% (inactive)
CN(C)CCCn1c2ccccc2c2cnccc21,–,26.7% [at 11.4 µM] (inactive)
Cc1ccc(C(C(=O)NC2CCCCC2)N2CCN(C(=O)c3ccco3)CC2)cc1 (configuration not stated),8.91 µM (active),–
NC(=O)CN1CCOCCOCCOCCOCCOCC1,–,33.6% (inactive)
CN(CCO)c1cc(Sc2nc3ccccc3s2)c2nonc2c1[N+](=O)[O-],11.2 µM (active),–
CCCn1c(=O)c2c(ncn2C)n(CCC)c1=O,inactive,–
COC(=O)C(Cc1ccc(OC(=O)c2ccc(C(F)(F)F)cc2)cc1)N1Cc2ccccc2C1=O (configuration not stated),14.1 µM (active),–
CC(=O)NCCNc1ncnc2ccc(-c3ccccc3C)cc12,20 µM (active),–
O=C(Nc1ccn(Cc2ccccc2F)n1)c1ccc(COc2cc(Cl)ccc2Cl)o1,0.708 µM (active),–
O=C(O)CNc1ccc(C(=O)O)cc1,–,21.5% [at 11.4 µM] (inactive)
Cc1nc(NS(=O)(=O)c2ccc(Br)cc2)c2c3c(sc2n1)CCC3,3.55 µM (active),–
N#C/C(=C/N1CCOCC1)c1ccccc1,4.47 µM (active),–
COc1ccc(CCn2c3c(c(=O)[nH]c2=O)C(NC(=O)c2cccs2)(C(F)(F)F)C(=O)N3)cc1OC (configuration not stated),–,-27.7% (inactive)
CC(C)(C)c1cc(Br)c(O)c(CN(Cc2cc(C(C)(C)C)cc(Br)c2O)C2CCCCC2)c1,0.631 µM (active),–
Cc1cccc2cc(=O)[nH]c(C)c12,–,-20% (inactive)
N[C@@H](Cc1ncccn1)C(=O)O,–,1.66% [at 11.4 µM] (inactive)
NCCNCC1CCNCC1,–,2.44% [at 11.4 µM] (inactive)
Cc1ccccc1NS(=O)(=O)c1ccc2[nH]cc(C(=O)N(C)Cc3ccco3)c(=O)c2c1,25.1 µM (active),–
CC(C)Oc1ccc(CNC(=O)CC(c2ccccc2)c2cc(Cl)ccc2O)cc1 (configuration not stated),1.78 µM (active),–
CCN1C(=O)[C@H]2[C@H]3[C@H](O)[C@H](O)C/C(=N/OCC[C@H]4C=C[C@H](OC(C)=O)[C@@H](COC(C)=O)O4)[C@@H]3CC[C@@H]2C1=O,–,0.181% [at 11.4 µM] (inactive)
O=C(O)CNCCc1ccccc1,–,4.74% [at 11.4 µM] (inactive)

SMILES,AC50,"activity, negative = inhibition"
COc1ccc(COC(=O)N/N=C2/C[C@@H](O)[C@@H](O)[C@@H]3[C@H]4C(=O)N(c5ccc(F)cc5F)C(=O)[C@@H]4CC[C@H]23)cc1,–,31.9% [at 11.4 µM] (inactive)
O=C(/C=C/c1ccccc1)N1CCN(Cc2nc3ccccc3c(=O)[nH]2)CC1,22.4 µM (active),–
Cc1ccc(S(=O)(=O)N[C@H]2COC(=O)C/C=C\[C@H](C)[C@@H](NS(=O)(=O)c3ccc(C)cc3)COC(=O)C/C=C\[C@@H]2C)cc1,–,18.4% [at 11.4 µM] (inactive)
COC(=O)c1nn(-c2cccc(C(F)(F)F)c2)c(=O)cc1Sc1ccccn1,5.62 µM (active),–
COc1ccc2c(Cc3c4ccccc4cc4ccccc34)cncc2c1O,2.51 µM (active),–
CO[C@@H]1COC(=O)CC=C[C@@H](C)[C@@H]2C=C[C@H](O)[C@@H](COC(=O)C/C=C\[C@H]1C)O2,–,-32.3% [at 11.4 µM] (inactive)
FC(F)(F)c1ccccc1-c1nc(NCc2cccs2)c2ccccc2n1,7.94 µM (active),–
CCOC(=O)c1cc(NC(=O)c2ccc(OC)cc2)c(=O)oc1-c1ccccc1,2.82 µM (active),–
CS(=O)(=O)Nc1c(O)ccc2c1CCC[C@H]2C1=NCCN1,–,-7.17% (inactive)
Cc1cccc(CCNc2nc3ccccc3n3nnnc23)c1,1.58 µM (active),–
C[C@@H](C(=O)Nc1ccc2ccccc2c1)[C@@H]1C[C@@]1(C)[C@@H](NS(=O)(=O)c1ccc(-c2ccccc2)cc1)c1ccccc1,–,5.27% (inactive)
Fc1ccc(NC(=S)NCCc2ccccc2)c(F)c1F,0.355 µM (active),–
O=C(Oc1ccc(C(=S)N2CCOCC2)cc1Br)c1cc(Cl)ccc1Cl,–,-6.53% (inactive)
Cc1c(CCO)c(=O)n(C)n1C(=O)c1ccc(F)cc1,17.8 µM (active),–
CCOc1nc(NCCc2ccc(OC)c(OC)c2)nc(NC(C)(C)CO)n1,6.31 µM (active),–
CN1CCN(C(c2ccccc2)c2ccccc2)CC1,–,-8.64% [at 25.6 µM] (inactive)
COc1ccc(C(=O)C(OC(=O)CNC(=O)c2ccco2)c2ccccc2)cc1 (configuration not stated),10 µM (active),–
Cc1ccc(N=Nc2c(N)[nH]n3c(=O)c4c(nc23)CCCC4)cc1,25.1 µM (active),–
c1ccc(CCNc2ccccn2)nc1,–,10.5% [at 11.4 µM] (inactive)
CCOc1c(OC(C)=O)ccc(/C=C/c2ccc3cccc(OC(C)=O)c3n2)c1[N+](=O)[O-],10 µM (active),–
O=[N+]([O-])c1ccc(CSCc2ccc(Cl)cc2)cc1,0.398 µM (active),–
CCCCNC(=S)NNC(=O)c1csc2c1CCC(C)C2 (configuration not stated),3.98 µM (active),–

SMILES,AC50,"activity, negative = inhibition"
N#Cc1cccc(-c2nc3cnc(Nc4ccccc4)nc3n(C[C@H]3CCCO3)c2=O)c1,–,5.15% (inactive)
O=C(CSC1=NCCS1)N1CCN(c2ccc(Cl)cc2)CC1,3.55 µM (active),–
COC(=O)[C@@H]1CC[C@H](C)[C@@H](c2ccc(C)cc2)N1C(=O)c1ccc(/C=N\OC[C@@H](O)[C@H]2O[C@H]3OC(C)(C)O[C@H]3[C@@H]2O)cc1,0.631 µM (active),–
COCc1c(C(N)=O)nnn1-c1nonc1N,–,-13.1% (inactive)
O=c1cnc2cnc(N3CCOCC3)nc2n1Cc1ccc(F)cc1,3.98 µM (active),–
Cn1c(=O)c(-c2cccc(Cl)c2)nc2cncnc21,–,-41.4% (inactive)
Oc1ccc(Cl)cc1Cc1cc(Cl)cc(Cc2cc(Cl)ccc2O)c1O,1.26 µM (active),–
CCN(CC)CCN1c2ccccc2Sc2ccc3ccccc3c21,1 µM (active),–
Cn1cccc1C(=O)N1CCC2(CCCN(c3ccc(-c4ccccc4)cc3)C2)CC1,–,-39.1% (inactive)
Cn1c(=O)c2c(ncn2C[C@@H](O)CO)n(C)c1=O,–,-17.4% [at 25.6 µM] (inactive)
Cn1c(=O)n(C)c2cc(/C=N/n3cnnc3)ccc21,17.8 µM (active),–
O=C(NCCNc1ccc([N+](=O)[O-])cc1)c1ccccc1Br,7.94 µM (active),–
CCOC(=O)c1c(C)c(C)n2c1NC(=O)C2,–,1.54% [at 11.4 µM] (inactive)
Cc1c(NC(=O)CN2C(=O)C3C4C=CC(C4)C3C2=O)c(=O)n(-c2ccccc2)n1C (configuration not stated),inactive,–
COc1ccc(C2C(C#N)=C(N)N(Nc3ccccc3)C3=C2C(=O)CC(C)(C)C3)cc1C (configuration not stated),2.24 µM (active),–
O=C(O)CCC(=O)Nc1ccc2ccccc2c1,–,-18.3% [at 11.4 µM] (inactive)
COc1ccc(Oc2ncc3nc(-c4cn(C)c5ccccc45)c(=O)n(C)c3n2)cc1,–,17% (inactive)
COc1ccc(OCc2nnc(SCC(=O)N3c4ccccc4Sc4ccc(Cl)cc43)o2)cc1,6.31 µM (active),–
C1CCC(N=C(NC23CC4CC(CC(C4)C2)C3)N2CCOCC2)CC1,–,28.2% (inactive)
COc1ccc(-c2cc(C3CCN(c4cc(Cl)nc(N)n4)CC3)[nH]n2)cc1,3.16 µM (active),–
Cn1cccc1C(=O)N1CCC2(CCN(C(=O)Nc3cccc(F)c3)CC2)CC1,–,-21.4% (inactive)
Cc1ccccc1-c1nc(CS(=O)CC(=O)NCCN2CCN(Cc3ccccc3)CC2)c(C)o1 (configuration not stated),17.8 µM (active),–

SMILES,AC50,"activity, negative = inhibition"
Nc1ccc(S(=O)(=O)c2ccc(NC(=O)c3cccnc3)cc2)cc1,–,3.12% [at 11.4 µM] (inactive)
CC(=O)c1[nH]c(C)c(C(C)=O)c1C,–,-10.7% (inactive)
CC1(C)O[C@H]2[C@@H](O1)[C@@H](On1nnc3ccc(Cl)cc31)O[C@@H]2[C@@H]1COC(C)(C)O1,–,17% [at 11.4 µM] (inactive)
CCOc1cc(/C=C2/C(=N)N3C=CSC3=NC2=O)ccc1OCCCOc1ccccc1C,1 µM (active),–
CSc1nc2cc(S(=O)(=O)N3CCCCC3)ccc2s1,1.26 µM (active),–
CCN1C(=O)[C@H]2[C@H]3[C@H](O)[C@H](O)C/C(=N/OC[C@@H](C)[C@H](OCc4ccccc4)C(C)C)[C@@H]3CC[C@@H]2C1=O,–,-18.6% [at 11.4 µM] (inactive)
Cc1c(Cl)c(S(N)(=O)=O)cc2c1=NC=NS=2(=O)O,–,8.1% [at 11.4 µM] (inactive)
CN1[C@@H]2CC[C@H]1CC(OC(=O)c1c[nH]c3ccccc13)C2 (some centres not stated),–,22.9% (inactive)
Cc1cccc(OCCSCc2nc3ccccc3[nH]2)c1,2.24 µM (active),–
O=C(O)[C@H](CCc1ccccc1)N1C(=O)c2ccccc2C1=O,–,-17.1% [at 11.4 µM] (inactive)
O=C(Nc1ccccc1)N1CC[C@@]2(CCCN(C(=O)c3ccco3)C2)C1,–,-17.2% (inactive)
COC(=O)N1CCC2(CCCN(Cc3ccccc3)C2)CC1,–,2.29% (inactive)
CON(C)C(=O)c1nnc2c(n1)[nH]c1ccccc12,–,-38.3% [at 11.4 µM] (inactive)
O=C(c1ccco1)N1CCC2(CCCN(Cc3ccncc3)C2)CC1,10 µM (active),–
O=c1cnc2cnc(Nc3ccccc3)nc2n1Cc1cccs1,–,-24.6% (inactive)
CO[C@@H]1COC(=O)C/C=C\[C@H](C)[C@@H](NS(=O)(=O)c2ccc(C)cc2)COC(=O)C/C=C\[C@@H]1C,–,-12.5% [at 11.4 µM] (inactive) and -34.1% [at 11.4 µM] (inactive)
COc1ccccc1CCn1c(=O)c(-c2ccc(F)cc2)nc2cncnc21,0.316 µM (active),–
CSc1nc(N)c2ncn([C@@H]3O[C@@H](COP(=O)(O)OP(=O)(O)O)[C@@H](O)[C@H]3O)c2n1,–,-4.53% (inactive)
O=c1cc(CSc2nnc(-c3cccnc3)n2-c2ccccc2F)nc2sccn12,–,11.8% (inactive)
c1ccc(/C(=N/Nc2nc3ccccc3s2)c2ccccn2)cc1,–,-42.9% [at 11.4 µM] (inactive)
CC1CC(C)CN(CCCNC(=O)C2CCCN(c3nnc(N4CCCC4=O)s3)C2)C1 (configuration not stated),–,-4.77% (inactive)
